# According to PubChem BioAssay (Tox21):
# The source made the active and inactive calls. Calls come from the whole dose curve; as a rule, active = well fitted cell-killing curve with a large enough effect in the repeat runs; inconclusive = weak or mixed curves, or effect the other way; inactive = flat fitted curve, though single readings scatter.
# Assay: qHTS assay to identify small molecule HDAC inhibitors - cell viability counter screen (AID 1259365); note: nearly all actives have a fitted effect of over 50% in size
# Conditions: HCT-116 viability, CellTiter-Glo ATP luminescence, 2 h; series mostly up to 92.4 µM
# Source text: U.S. Tox21 Program National Center for Advancing Translational Sciences [NCATS] NIH Chemical Genomics Center [NCGC] U.S. Environmental Protection Agency [EPA] National Institutes of Environmental Health Sciences [NIEHS] National Toxicology Program [NTP] U.S. Food and Drug Administration [FDA] Tox21 Assay Overview: Histone deacetylases (HDACs) are a group of epigenetic enzymes that regulate gene expression by histone deacetylation. HDACs are capable of introducing epigenetic modifications and such aberrations contribute to the onset and progression of several human diseases, thus making HDACs a popular therapeutic target. For identifying endogenous class I/II HDAC inhibitors a homogenous, luminogenic HDAC I/II cell based assay was used to measure the relative activity of class I and II HDACs from cells. Wild type HCT-116 cells were used to screen Tox21 compound libraries for identifying class I/II HDAC inhibitors.
# Tox21 Assay Protocol Summary: HCT-116 cells were dispensed at 1,500 per well in 5uL of culture medium into white solid bottom 1536-well plates (Greiner Bio-One, Monroe, NC) using a Multidrop Combi (Thermo Scientific, Waltham, MA) dispenser. The assay plates were incubated at 37 C and 5% CO2 for an overnight, and then 23nL of compounds dissolved in DMSO and positive control were transferred using a Pintool station (Wako, San Diego, CA). The assay plates were incubated at 37C and 5% CO2 for 2hr. After compound treatment, 4uL of CellTiter-Glo reagent (Promega Corporation, Madison, WI) was added to each well of the assay plates using Flying Reagent Dispenser (FRD, Aurora Discovery, San Diego, CA) and incubated the assay plates at room temperature for 30min. The luminescence signal was quantified using a ViewLux plate reader (Perkin Elmer, Shelton, CT).
row,Structure (SMILES),outcome
1,OCc1cccc(Oc2ccccc2)c1,inactive
2,CC(C)CCCCCCCOC(=O)CCCCC(=O)OCCCCCCCC(C)C,inactive
3,CN(C)c1ccc(O)c2c1C[C@H]1C[C@H]3[C@H](N(C)C)C(=O)C(C(N)=O)=C(O)[C@@]3(O)C(=O)C1=C2O,inactive
4,CCCCCCCC=O,inactive
5,C=CCc1ccc(OC)c(OC)c1,inactive
6,O=C(O)c1ccccc1C(=O)O,inactive
7,CCCCCCO,inactive
8,O=[N+]([O-])c1ccc2nc[nH]c2c1,inactive
9,CC(C)c1cccc(C(C)C)c1,inactive
10,COc1cc(OC)c(C(=O)CCCN2CCCC2)c(OC)c1,inactive
11,C=CC[N+](C)(C)CC=C,inactive
12,CNC(=S)N(C)C,inactive
13,COC(=O)CCCC(=O)OC,inactive
14,CCCCCCCCCCN,inactive
15,CN(C)c1ccc(Cc2ccc(N(C)C)cc2)cc1,inactive
16,CC(=O)OCc1ccco1,inactive
17,C[C@]12CC[C@@H]3c4ccc(O)cc4CC[C@H]3[C@@H]1C[C@@H](O)[C@@H]2O,inactive
18,CC(CCO)CC(C)(C)C (stereo not given),inactive
19,CC(C)CC(C)O (stereo not given),inactive
20,CCNc1cccc(C)c1,inactive

row,Structure (SMILES),outcome
1,C=Cc1ccc(C)cc1,inactive
2,O=C(O)c1cc2ccccc2cc1O,inactive
3,COc1ccc(CCC(C)=O)cc1,inactive
4,NCCNCCN,inactive
5,CC(C)=CCl,inactive
6,Clc1ccccn1,inactive
7,CC1(C)S[C@@H]2[C@H](NC(=O)COc3ccccc3)C(=O)N2[C@H]1C(=O)O,inactive
8,CC(=O)CCC=C(C)C,inactive
9,CCCCCCCCCCCCCCCC(=O)OC(C)C,inactive
10,COC(=O)c1cccnc1,inactive
11,CCOC(=O)c1ccc(N)cc1,inactive
12,CCNC(=S)NCC,inactive
13,CC1(C)OC[C@@H]2O[C@@]3(C(=O)O)OC(C)(C)O[C@H]3[C@@H]2O1,inactive
14,Cc1ccc2ncccc2c1,inactive
15,CCO[Si](CCC#N)(OCC)OCC,inactive
16,C=CC(C)CCCC(C)(C)O (stereo not given),inactive
17,O=S(=O)(O)c1ccccc1,inactive
18,CCOCCOCCOCCO,inactive
19,CCc1ccccc1CC,inactive
20,CCCCCC(=O)O,inactive
